D2 ag-1: activates the human D2 dopamine receptor. P14416. DiscoveRx PathHunter D2 beta-arrestin, luminescence, 90 min; 100% = 57 uM dopamine signal. activation, % (concentration not given with the values). 360,000 compounds, 0.084% hits. AID 624465; in the data active = activation above about 40%
Target sequence (P14416 whole entry, looked up): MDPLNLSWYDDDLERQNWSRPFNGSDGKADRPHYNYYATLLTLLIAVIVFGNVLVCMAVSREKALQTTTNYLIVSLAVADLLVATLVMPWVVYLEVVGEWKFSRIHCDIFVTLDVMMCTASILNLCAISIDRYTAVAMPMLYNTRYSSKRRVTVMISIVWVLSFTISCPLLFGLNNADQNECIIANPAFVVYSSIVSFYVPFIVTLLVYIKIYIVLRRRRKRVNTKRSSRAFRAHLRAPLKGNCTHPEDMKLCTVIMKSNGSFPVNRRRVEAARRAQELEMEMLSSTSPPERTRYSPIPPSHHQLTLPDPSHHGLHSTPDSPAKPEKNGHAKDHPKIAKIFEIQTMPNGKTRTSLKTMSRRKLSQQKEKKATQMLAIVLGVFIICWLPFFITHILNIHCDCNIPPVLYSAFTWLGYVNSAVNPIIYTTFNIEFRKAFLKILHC
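DiscoveRx PathHunter D2 beta-arrestin cells (2,100/well) attached overnight, then compound-stimulated 90 min at 37 C in HBSS/10 mM HEPES/0.1% Tween-20 buffer; beta-galactosidase complementation read by luminescence after 1 h at ambient temperature. Dopamine 57 uM final (EC100) as control.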
D2 PAM-1: positive allosteric modulators of human D2 dopamine receptor; potentiation, % (test concentration not listed); P14416; DiscoveRx D2 beta-arrestin cells, luminescence, 90 min; 100% = 57 uM dopamine signal; 360,000 compounds, 0.23% hits; in the data active = potentiation above about 50%
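PathHunter D2 cells, attached overnight at 37 deg C, received compound in DMSO plus dopamine at EC20 (50 nM final) for 90 min at 37 deg C. Beta-arrestin recruitment was read as luminescence after 1 h with detection reagent at ambient temperature.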
D2 antag: antagonizes the human D2 dopamine receptor. HEK293 TREx D2 cells, calcium flux, dopamine EC80. inhibition, % at 10 µM. 340,000 compounds, 2% hits. AID 485344; in the data active = inhibition above about 30%; inactive = below that, where a call was filed; note: 0% is about no effect
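Compounds are added to dye-loaded, induced HEK293 T-REx cells coupled to calcium release via D2; after a 3 min kinetic read an EC80 dopamine stimulus is given and fluorescence is recorded for 3 more min.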
D2 PAM-2: positive allosteric modulators of human D2 dopamine receptor; P14416; HEK293 T-REx D2, calcium flux, EC20 dopamine potentiation; potentiation, % at 10 µM; 340,000 compounds, 0.34% hits; AID 485347;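 active = potentiation over 3 SD above the plate norm, cut at about 30% in these data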; note: 0% is about no effect
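Primary screen. Calcium kinetics in induced HEK293 T-REx D2 cells: compound pre-addition 180 s, EC20 dopamine, 180 s more.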
D2 ag-2: activates the human D2 dopamine receptor; HEK293 T-REx D2 cells, calcium flux agonist mode; P14416; 340,000 compounds, 0.53% hits; activation, % at 2 µM;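 active = activation over 3 SD above normal in the single-dose calcium agonist read, cut at about 30% in these data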; note: 0% is about no effect
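HEK293 Trex D2 cells, tetracycline-induced, o/n 30 C 5% CO2; no-wash Ca dye, RT 30–90 min; 10-cycle baseline, 23 nl cpd added, kinetic Ca read 180 s; agonist hits = positive Ca response.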
* hit, by the source's call; u = inconclusive; x = no result shown. The list is not random: actives were taken first. Their share in the collection is about 2.4%.

SMILES	D2 ag-1	D2 PAM-1	D2 antag	D2 PAM-2	D2 ag-2
CCOC(CNC(=O)c1cc(C)nn1-c1ccccc1)OCC	2	-6	19	3	0
CCc1ccc(-n2nc(C)c3c(C)cc(=O)n(CC(=O)NCc4ccc(C)cc4)c32)cc1	x	x	x	-16	-1
COc1cc(C(=O)N2CCNC(=O)C2CC(=O)Nc2ccc(C)c(C)c2)cc(OC)c1OC (stereo unspecified)	x	x	x	-7	0
CC(NC(=O)c1ccc(N2Cc3ccccc3Oc3ncccc32)s1)c1ccccc1 (stereo unspecified)	x	x	x	5	0
O=C(Nc1cccc(S(=O)(=O)N2CCOCC2)c1)c1ccc(N2CCCC2=O)cc1	0	-1	11	-12	1
CC1(C)C(C=C(Cl)Cl)C1C(=O)N/N=C/c1ccccc1F (stereo unspecified)	-7	-12	60*	11	1
COc1cc(C(=O)O/N=C2/C=CC(=O)C(C)=C2C)cc(OC)c1OC	u	72*	5	0	0
Cc1ccc2ncccc2c1	-1	-8	-7	6	0
O=C(N/N=C/C(Br)=C/c1ccccc1)c1ccncc1	-1	-25	12	-1	0
Cc1cc(O)cc(C)c1NS(=O)(=O)c1ccc2ccccc2c1	-1	-13	11	-1	0
CCN(CC(=O)Nc1c(F)cccc1F)C(=O)/C=C/c1cn(Cc2ccccc2)nc1-c1cccnc1	1	1	32*	7	0
CC1=C(C(N)=O)C(c2cccnc2)n2nc(SCc3ccccc3Cl)nc2N1 (stereo unspecified)	0	1	35*	0	-2
O=C(NCCS(=O)(=O)N1CCN(c2ccc(F)cc2)CC1)C1CC(=O)N(c2ccccc2)C1 (stereo unspecified)	0	6	-11	-9	0
COC(=O)Cc1c(C)c2ccc3c(c2oc1=O)CN(Cc1ccc(Cl)cc1)CO3	x	x	x	15	-1
O=[N+]([O-])c1cc([N+](=O)[O-])c(Oc2cc(F)ccc2F)cc1NN1CCCCC1	-2	-1	-3	-9	-1
CCCn1c(SCC(=O)NCCc2ccccc2)nnc1-c1cccnc1	-1	-20	x	x	x
C=CCSc1nnc2c(n1)OC(c1cccnc1)Nc1ccccc1-2 (stereo unspecified)	2	53*	-3	-5	0
CCC(=O)Nc1nc2c(OC)ccc(OC)c2s1	-2	-2	-9	-1	0
Cn1c(=O)[nH]c(=O)c2c1nc(N1CCOCC1)n2CCN1CCOCC1	-4	-3	-6	3	1
Cc1nnc2n1N=C(c1ccc(OC(F)F)cc1)C(C)S2 (stereo unspecified)	-2	-5	56*	3	1
Cc1nonc1NC(=O)CSc1nc(C2CCCCC2)nc2ccccc12	-4	-14	54*	2	-1
O=C(C[n+]1cccc(CNC(=O)c2ccc(OC(F)F)cc2)c1)Nc1cccc(C(F)(F)F)c1	-4	-51	45*	-28	-1
CN(C)CCCNC(=S)/N=c1\sccn1Cc1ccccc1Cl	-2	-11	90*	-40	0
CCc1ccc(N2CC(C(=O)OCc3csc(CC(=O)Nc4ccccc4C)n3)CC2=O)cc1 (stereo unspecified)	-4	-3	-5	56*	1
COc1cc(C(CC(=O)N2CCCC2)c2c(OC)cc(OC)c3ccc(=O)oc23)cc(OC)c1OC (stereo unspecified)	0	-9	-1	11	0
SMILES	D2 ag-1	D2 PAM-1	D2 antag	D2 PAM-2	D2 ag-2
CCOc1ccc(CC(=O)Nc2nnc3n2CCS3)cc1	x	x	x	20	-1
Cc1nn2c(C)c(C(=O)N3CCN(c4ccc(Cl)cc4)CC3)cnc2c1-c1ccc(F)cc1	x	x	x	-14	0
CC1=C(C(=O)N2CCOCC2)CC(CC(=O)NCC2CCCCC2)C(=O)N1Cc1ccc(C(C)(C)C)cc1 (stereo unspecified)	2	0	x	x	x
CC1=NN(C(N)=S)C(=O)C1N=Nc1ccccc1Cl (stereo unspecified)	-6	-1	-9	6	1
COc1ccc(/C(N)=N/OC(=O)c2cccs2)cc1	9	7	2	3	1
Cc1cc(N2CCN(C(c3ccccc3)c3ccc(Cl)cc3)CC2)n2ncnc2n1 (stereo unspecified)	-4	-4	31*	8	0
CCOc1ccc(C(=O)NCc2ccncc2)cc1OCC	-1	-41	34*	-24	1
CC1=C(C(=O)Nc2cccc(C(F)(F)F)c2)C2(CCCCCC2)OC1=O	x	x	x	x	-2
N#C/C(=C\c1c(N2CCCCCC2)nc2ccccn2c1=O)C(=O)NC1CCS(=O)(=O)C1 (stereo unspecified)	0	-19	-6	-10	0
CC(=O)c1c(C)oc2c(Br)cc(NS(=O)(=O)c3ccc(Br)cc3)cc12	x	x	x	12	1
CCC(C)NC(=O)c1cc2n(n1)CCCN(Cc1ccc(C)cc1)C2=O (stereo unspecified)	x	x	x	2	1
NS(=O)(=O)c1ccc(-c2ccc(/C=N/NC(=O)c3ccc([N+](=O)[O-])cc3)o2)cc1	1	5	5	1	0
CN(C)CCN(Cc1cc2cc3c(cc2[nH]c1=O)OCCO3)C(=S)NCC1CCCO1 (stereo unspecified)	1	1	41*	-1	0
O=C(CCn1c(=O)c2sccc2n(Cc2ccccc2F)c1=O)NCc1ccc2c(c1)OCO2	x	x	x	-2	0
CCCN(C(=O)Cn1ncc2c([nH]c3ccccc32)c1=O)c1ccc(F)cc1	x	x	x	-13	1
CCN(c1ccccc1)S(=O)(=O)c1c(-c2ccc(C)cc2)csc1C(=O)OC	x	x	x	-17	0
CCCn1c2ccccc2c2cnn(CC(=O)N(CCCOC(C)C)Cc3ccco3)c(=O)c21	x	x	x	2	-1
COCCCN(C(=S)Nc1cccc(Cl)c1)C(C)c1ccncc1 (stereo unspecified)	-1	-10	30*	0	1
Cc1cccc(N2CCN(CCCNC(=O)C3CCCN(c4ncnc5c4nc4n5CCCCC4)C3)CC2C)c1 (stereo unspecified)	-1	-13	56*	0	-1
O=C(c1ccc2nc(N3CCOCC3)sc2c1)N1CCC(Cc2ccccc2)CC1	-1	-2	32*	-4	0
CC(NC(=O)Cc1ccc(F)cc1)C(c1cccs1)N1CCN(C)CC1 (stereo unspecified)	-1	3	-1	50*	0
C/C=C/C(=O)OCC(=O)Nc1ccccc1Br	-19	1	47*	-5	0
CC(=O)N1CCN(c2ccccc2NC(=O)c2cccs2)CC1	1	-25	1	5	0
COc1ccccc1C1CCN(Cc2c(C)[nH]c3ccccc23)CC1	1	-17	56*	-16	-1

Assay outcomes (PubChem)
